This is a sample that favours compounds with a hit; in the whole collection about 2.4% have one here.
Pol kappa inh = DNA polymerase kappa (human) inhibition; Q9UBT6; purified Pol kappa, fluorescent DNA synthesis assay, 10 min; Potency, µM (titrated, usually from 107 µM), inactives show at the highest dose activity, negative = inhibition, most hits filed as inhibitors; 0.53% of 400,000 active; further: on the % scale 0 is the no-effect control and ±100 the full control effect
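Activity was followed as the change in fluorescence between reads at 0 and 10 min after starting the reaction with 50 nM substrate. Beforehand, 10 nM polymerase had been preincubated with compound for 15 min at room temperature.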
Pol beta inh = blocks human DNA polymerase beta activity | P06746 | 1.3% of 340,000 active | Pol beta primer extension/strand displacement, fluorescence kinetic | Potency, µM (doses to about 114 µM), without a hit: at the top dose activity change, negative = inhibition, usual class: inhibitors; further: on the % scale 0 is the no-effect control and ±100 the full control effect
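Homogeneous kinetic assay of primer extension and strand displacement by 10 nM Pol beta, preincubated 15 min at room temperature with compound before 50 nM substrate (final) was added. Read at 0 and 10 min; four-parameter Hill fit.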
Pol eta inh = blocks human DNA polymerase eta activity | Q9Y253 | recombinant Pol eta, fluorescent DNA replication assay | Potency, µM (doses to about 114 µM), without a hit: top-dose activity change, negative = inhibition, hits mostly inhibitors | 1.2% of 390,000 active | AID 588591; further: on the % scale 0 is the no-effect control and ±100 the full control effect
Target sequence (Q9Y253 whole entry, looked up): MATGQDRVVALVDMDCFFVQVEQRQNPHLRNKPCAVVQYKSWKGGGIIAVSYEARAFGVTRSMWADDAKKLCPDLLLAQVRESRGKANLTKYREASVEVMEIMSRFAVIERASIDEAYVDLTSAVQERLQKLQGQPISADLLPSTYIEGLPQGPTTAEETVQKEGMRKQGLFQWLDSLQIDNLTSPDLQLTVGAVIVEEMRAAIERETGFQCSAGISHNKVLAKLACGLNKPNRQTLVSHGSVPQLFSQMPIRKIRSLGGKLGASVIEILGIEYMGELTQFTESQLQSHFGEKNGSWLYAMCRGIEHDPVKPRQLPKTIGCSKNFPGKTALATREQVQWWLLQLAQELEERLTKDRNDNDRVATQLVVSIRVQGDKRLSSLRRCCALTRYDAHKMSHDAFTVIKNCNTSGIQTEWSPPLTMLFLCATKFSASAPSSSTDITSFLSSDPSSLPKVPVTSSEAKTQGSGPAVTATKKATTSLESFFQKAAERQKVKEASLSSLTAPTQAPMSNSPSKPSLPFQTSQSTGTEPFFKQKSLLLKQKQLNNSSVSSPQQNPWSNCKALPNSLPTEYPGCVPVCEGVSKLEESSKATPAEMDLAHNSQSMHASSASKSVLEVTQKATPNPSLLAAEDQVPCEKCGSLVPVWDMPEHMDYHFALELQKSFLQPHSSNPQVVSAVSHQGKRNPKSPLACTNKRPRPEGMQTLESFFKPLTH
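Pol eta (10 nM) was preincubated with compounds for 15 min at room temperature, after which fluorescent replication substrate (50 nM final) was added to start the reaction. Fluorescence was read kinetically at 0 and 10 min.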
FEN1 inh = human FEN1 inhibition | Recombinant FEN1 flap cleavage, fluorescence, 15 min | Potency, µM (titrated, usually from 114 µM), for inactives: at the highest dose activity change, negative = inhibition, hits mostly inhibitors | 0.35% of 390,000 active | AID 588795; further: on the % scale 0 is the no-effect control and ±100 the full control effect; nearly all actives have a fitted effect of over 65% in size
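Compounds are tested as a concentration series against 10 nM FEN1; after a 15 min room-temperature preincubation, 50 nM substrate starts cleavage, with plate reads at 0 and 15 min. Normalized responses are fitted by a Hill equation.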
Pol iota inh = blocks human DNA polymerase iota activity | Potency, µM (titrated, usually from 115 µM), for the others: top-dose activity, negative = inhibition, hits mostly inhibitors | Q9UNA4 | Pol iota fluorescent replication assay, 10 min | 1% of 390,000 active
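Pol iota at 10 nM preincubated 15 min with compounds at room temperature; reaction started with fluorescent substrate, 50 nM final. Fluorescence read kinetically at 0 and 10 min; buffer-only wells as negative control.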
WRN helicase inh = inhibitors of human WRN helicase | 0.46% of 360,000 active | WRN helicase unwinding, fluorescent forked duplex, kinetic | Potency, µM (titrated, usually from 114 µM), inactives show at the highest dose activity change, negative = inhibition, most hits filed as inhibitors; further: on the % scale 0 is the no-effect control and ±100 the full control effect; nearly all actives have a fitted effect of over 55% in size
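WRN at 20 nM final preincubated with compound 15 min at room temperature; reaction started with 100 nM fluorophore/quencher forked duplex oligonucleotide and 2 mM ATP final. Unwinding followed kinetically by red fluorescence (ex 525, em 598 nm).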
An asterisk follows results filed as active; ? = inconclusive; . = no result given; [ ] = another dose, or the depositor's remark. The call rests on the fitted dose curve; in most records, active means well fitted curve in the direction sought with a large enough effect; inconclusive means small, poorly fitted or top-dose-only effect, or another doubt; inactive means no such curve, though single readings can be large; an effect the other way counts as inactive or inconclusive. Potency means the concentration at half of the fitted maximal effect.

SMILES	Pol kappa inh	Pol beta inh	Pol eta inh	FEN1 inh	Pol iota inh	WRN helicase inh
CC1=CC(=O)C(C(C)C)=C/C1=C(\c1cc(C(C)C)c(OP(=O)(O)O)cc1C)c1ccccc1C(=O)O	-20%	50µM*	79µM*	1%	51%	-21%
O=C(Nc1nnc(C2CC2)s1)C1Cc2ccccc2CN1C(=O)c1ccco1 (stereo not given)	-46%	7.9µM*	?	15%	28µM*	-5%
COc1ccc(/C=C2\SC(=S)N(CCC(=O)NCCCn3ccnc3)C2=O)cc1	11%	-1%	-16%	-3%	-6%	2%
Cc1csc(NC(=O)C2CC(=O)N(c3ccc4c(c3)OCCO4)C2)n1 (stereo not given)	-4%	.	4%	17%	17%	2%
O=C(O)/C(=C\c1ccc(-c2ccc(F)cc2)o1)c1ccccc1	?	?	-10%	-10%	?	?
Cc1cccc(CNC(=O)CN2C(=O)CCn3nc(-c4cn(C)c5ccccc45)cc32)c1	-10%[60.1 µM]	18µM*	-5%	4%	?	.
CN1/C(=C/c2cc[n+](C)c3ccccc23)C=Cc2ccccc21	-17%	32µM*	-18%	45µM*	27%	28µM*
CCn1cc(C(=O)NCc2ccc(Cl)cc2)c(=O)c2cc(S(=O)(=O)N(C)C3CCCCC3)ccc21	-3%	19%	-21%	?	-3%	.
NS(=O)(=O)c1cccc2c1c([N+](=O)[O-])cc1[nH]c(=O)c(=O)[nH]c12	21µM*	.	.	.	.	.
C=C1CCN(C(CC(C)C)C(=O)NCCCc2ccccc2)S(=O)(=O)c2ccccc21 (stereo not given)	-15%	.	.	-3%	-5%	.
O=C1NN(c2cccc(Br)c2)C(=O)/C1=C\c1ccc(O)cc1	-3%	?	?	-17%	?	?
CCc1ccc(-n2c(SCC(=O)N3Cc4ccccc4CC3C(=O)O)nnc2-c2ccncc2)cc1 (stereo not given)	-8%	3%	22µM*	-3%	33%	-7%[11.6 µM]
CC[n+]1ccnc2ccccc21	-24%	.	.	?	-13%	.
COc1ccc(CCN2CCC(CNC(=O)c3cnn(-c4ccc(C)cc4)c3C3CCN(C(=O)OC(C)(C)C)CC3)CC2)cc1	-2%	16%	-17%	-17%	-14%	.
CC(=O)Nc1ccc(NC(=O)COC(=O)c2ccccc2OCc2cccc(Br)c2)cc1	-6%	.	.	0%	-4%	.
O=C(N/N=C/c1ccc(OC(=O)c2ccc([N+](=O)[O-])cc2)cc1)c1cccnc1	1%	-2%	-6%	-4%	-4%	0%
O=C(c1nc2ccc(Cl)cn2c1CN1CCCC1)N1CCc2ccccc2C1	?	?	32µM*	-20%	18µM*	-11%[11.6 µM]
O=[N+]([O-])c1ccc2nc(SCc3cn4ccccc4n3)[nH]c2c1	-11%	2%	?	-6%	1%	-11%
O=C(COC(=O)/C=C/c1ccco1)NCCN1C(=O)CSC1=O	-20%	.	50µM*	-1%	-16%	-5%
CCCCCCC/C=C\CCCCCCCCC(=O)O	?	?	?	.	28µM*	.
Cc1cccc(NC(=O)CSc2nc(-c3ccco3)nc3cc(=O)[nH]n23)c1	-6%	?	?	-16%	?	.
COc1ccccc1C(=O)Nc1ccc2c(c1)C(=O)NC2=O	-16%	56µM*	-13%	-1%	12%	-20%
O=C(O)c1ccccc1C(=O)Nc1ccc(S(=O)(=O)Nc2nccs2)cc1	-4%	.	2%	-4%	-13%	0%
CCCOc1ccc(/C=c2\sc3nc(-c4ccco4)nn3c2=O)cc1OCC	?	?	?	2%	22µM*	?

Assay outcomes deposited in PubChem by National Center for Advancing Translational Sciences (NCATS).
